Reference: PubChem BioAssay (EPA / NIEHS)
Activity calls are given as the source filed them. Rule for the calls: active = hit-call score of the fitted dose curve at least 0.9, where 1 is the maximum; inactive = score below 0.9.

Assays:
[1] = ATG_CRE_CIS: Attagene CIS-FACTORIAL HepG2 Assay for human cAMP Responsive Element (CRE) binding protein 3 (AID 2282926); settings: HepG2 CRE cis-reporter, Attagene multiplexed mRNA; actives raise or lower the signal
How it was run: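 Readout: fluorescently labelled reporter transcripts resolved by capillary electrophoresis after RT-PCR, taken 24 h post-dosing in transfected HepG2. Endogenous transcription factor activity drives each cis-element reporter; gain or loss of signal fitted relative to DMSO control.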

[2] = molecular target: CCAAT/enhancer-binding protein beta (Homo sapiens) (UniProt P17676); assay: ATG_C_EBP_CIS: Attagene CIS-FACTORIAL HepG2 Assay for human CCAAT/Enhancer Binding Protein (C/EBP) beta (AID 2282927); settings: HepG2 Attagene cis-factorial transcription factor reporter; actives raise or lower the signal
Chain of CCAAT/enhancer-binding protein beta (Homo sapiens) (P17676 whole entry, looked up): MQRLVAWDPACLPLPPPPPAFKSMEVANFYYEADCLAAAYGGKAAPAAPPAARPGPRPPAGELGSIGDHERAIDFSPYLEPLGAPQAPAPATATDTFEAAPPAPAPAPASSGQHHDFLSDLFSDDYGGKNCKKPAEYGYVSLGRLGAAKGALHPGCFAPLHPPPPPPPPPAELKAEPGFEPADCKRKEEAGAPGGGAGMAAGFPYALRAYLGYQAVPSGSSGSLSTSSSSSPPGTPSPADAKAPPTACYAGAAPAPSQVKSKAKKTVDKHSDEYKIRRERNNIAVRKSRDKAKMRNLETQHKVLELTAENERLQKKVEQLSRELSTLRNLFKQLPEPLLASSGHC
How it was run: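 HepG2 transiently transfected with multiplexed reporter units under cis-regulatory promoters reporting endogenous C/EBPb activity. After 24 h exposure, reporter mRNA assayed by RT-PCR, fluorescent labelling, HpaI digestion and capillary electrophoresis; bidirectional fitting versus DMSO.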

[3] = ATG_CMV_CIS: Attagene CIS-FACTORIAL HepG2 Assay for human CMV (Internal Marker) (AID 2282928); settings: HepG2 CMV promoter reporter, transcription factor profiling; actives raise or lower the signal;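 note: endpoint acts as a background internal control marker rather than a target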
How it was run: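 Readout: fluorescent reporter cDNA fragments separated by capillary electrophoresis after RT-PCR and HpaI cut. Cells: HepG2 carrying transfected cis-promoter reporter constructs, dosed 24 h. Endpoint serves as background internal-marker control, fit bidirectionally versus DMSO.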

[4] = ATG_DR4_LXR_CIS: Attagene CIS-FACTORIAL HepG2 Assay for human Liver X Receptor (LXR), DR4 submotif (AID 2282929); settings: HepG2 Attagene DR4 cis-reporter, mRNA transcription; actives raise or lower the signal
How it was run: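 Readout: reporter transcript fluorescence after RT-PCR and capillary electrophoresis, fitted bidirectionally against DMSO controls. Human HepG2 liver cells carried transiently transfected multiplexed reporter constructs; endogenous transcription factor activity measured 24 h post-dosing.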

[5] = molecular target: Aryl hydrocarbon receptor (Homo sapiens) (UniProt P35869); assay: ATG_Ahr_CIS: Attagene CIS-FACTORIAL HepG2 Assay for human Aryl Hydrocarbon Receptor (Ahr) (AID 2282930); settings: HepG2 AhR cis-factorial reporter transcription; actives raise or lower the signal
Chain of Aryl hydrocarbon receptor (Homo sapiens) (P35869 whole entry, looked up): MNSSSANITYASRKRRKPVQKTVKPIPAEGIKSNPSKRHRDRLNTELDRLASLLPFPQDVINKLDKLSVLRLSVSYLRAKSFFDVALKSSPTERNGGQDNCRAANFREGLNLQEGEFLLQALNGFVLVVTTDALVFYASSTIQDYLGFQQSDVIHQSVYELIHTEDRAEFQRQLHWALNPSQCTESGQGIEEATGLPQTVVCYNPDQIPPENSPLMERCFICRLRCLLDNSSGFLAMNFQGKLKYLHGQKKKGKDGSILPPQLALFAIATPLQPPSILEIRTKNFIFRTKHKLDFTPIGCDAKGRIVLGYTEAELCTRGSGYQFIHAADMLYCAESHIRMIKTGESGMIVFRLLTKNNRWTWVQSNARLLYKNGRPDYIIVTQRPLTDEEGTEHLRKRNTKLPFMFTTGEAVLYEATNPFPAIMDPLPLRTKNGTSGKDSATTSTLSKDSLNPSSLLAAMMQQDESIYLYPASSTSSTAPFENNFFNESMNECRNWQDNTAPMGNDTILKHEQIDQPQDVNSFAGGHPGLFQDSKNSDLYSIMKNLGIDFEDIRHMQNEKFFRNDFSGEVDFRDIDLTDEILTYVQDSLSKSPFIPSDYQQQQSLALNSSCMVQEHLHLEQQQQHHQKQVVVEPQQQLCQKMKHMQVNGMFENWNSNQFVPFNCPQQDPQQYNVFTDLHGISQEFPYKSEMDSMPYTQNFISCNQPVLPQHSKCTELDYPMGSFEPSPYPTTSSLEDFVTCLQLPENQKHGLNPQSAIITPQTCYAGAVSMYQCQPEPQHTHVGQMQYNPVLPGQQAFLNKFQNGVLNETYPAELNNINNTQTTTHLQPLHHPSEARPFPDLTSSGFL
How it was run: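 HepG2 cells transiently transfected with cis-element-driven multiplexed reporter units; endogenous AhR activity read as reporter mRNA 24 h after dosing, via RT-PCR, 6-FAM labelling, HpaI digestion and capillary electrophoresis. Bidirectional fit relative to DMSO.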

[6] = ATG_AP_1_CIS: Attagene CIS-FACTORIAL HepG2 Assay for human Activator Protein 1 (AP-1) (AID 2282931); settings: HepG2 Attagene cis-factorial AP-1 reporter mRNA; actives raise or lower the signal
How it was run: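 Reporter transcripts were measured 24 h after dosing by RT-PCR and capillary electrophoresis of fluorescent fragments. Cells: HepG2 carrying transfected cis-regulated reporter constructs reading endogenous factor activity. Gain or loss fitted against DMSO.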

[7] = ATG_AP_2_CIS: Attagene CIS-FACTORIAL HepG2 Assay for human Activator Protein 2 (AP-2) (AID 2282932); settings: HepG2 AP-2 cis-reporter, Attagene transcription factor profiling; actives raise or lower the signal
How it was run: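 Read-out: fluorescent reporter mRNA via RT-PCR and capillary electrophoresis, 24 h post-dose in transiently transfected HepG2. Endogenous factors drive cis-promoter reporters; gain or loss of signal fitted bidirectionally against DMSO.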

[8] = ATG_BRE_CIS: Attagene CIS-FACTORIAL HepG2 Assay for human Bone Morphogenetic Protein (BMP) Response Element (BRE) (AID 2282933); settings: HepG2 BMP response element reporter, Attagene transcription factor profiling; actives raise or lower the signal
How it was run: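 HepG2 cells transiently transfected with multiplexed cis-element reporter units were dosed with chemical for 24 h. Reporter mRNA was measured by RT-PCR with fluorescent labelling, HpaI digestion and capillary electrophoresis; bidirectional fitting relative to DMSO.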

[9] = molecular target: Transcription factor E2F1 (Homo sapiens) (UniProt Q01094); assay: ATG_E2F_CIS: Attagene CIS-FACTORIAL HepG2 Assay for human E2F Transcription Factor 1 (AID 2282935); settings: HepG2 Attagene cis-reporter, E2F reporter RNA transcripts; actives raise or lower the signal
Chain of Transcription factor E2F1 (Homo sapiens) (Q01094 whole entry, looked up): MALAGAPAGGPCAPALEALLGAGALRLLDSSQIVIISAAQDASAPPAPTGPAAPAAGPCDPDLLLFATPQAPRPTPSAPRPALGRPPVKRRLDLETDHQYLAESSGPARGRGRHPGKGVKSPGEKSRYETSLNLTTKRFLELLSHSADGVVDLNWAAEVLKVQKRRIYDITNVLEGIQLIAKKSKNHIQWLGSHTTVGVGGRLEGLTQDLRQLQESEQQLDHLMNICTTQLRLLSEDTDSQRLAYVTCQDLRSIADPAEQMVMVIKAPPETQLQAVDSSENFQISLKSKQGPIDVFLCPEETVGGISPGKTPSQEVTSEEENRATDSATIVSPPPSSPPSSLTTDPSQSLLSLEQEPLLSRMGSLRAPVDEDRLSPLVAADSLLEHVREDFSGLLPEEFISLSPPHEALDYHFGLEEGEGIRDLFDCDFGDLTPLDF
How it was run: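 Transient MRTU transfection of HepG2; 24 h compound exposure; RNA → oligo(dT) RT → PCR → FAM label → HpaI cut → CE fluorescence. Gain/loss of signal fit against DMSO.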

[10] = ATG_E_Box_CIS: Attagene CIS-FACTORIAL HepG2 Assay for human Enhancer Box (E-box) (AID 2282936); settings: HepG2 E-box cis-reporter transcription, actives raise or lower the signal
How it was run: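 Transiently transfected HepG2, endogenous TF-driven reporters, 24 h dosing. Readout: RT-PCR plus capillary electrophoresis of fluorescent reporter fragments. Gain or loss of signal fitted bidirectionally against DMSO baseline.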

[11] = ATG_M_61_CIS: Attagene CIS-FACTORIAL HepG2 Assay for M61 Transcription Factor (Internal Marker) (AID 2282937); settings: HepG2 Attagene CIS-FACTORIAL M61 internal marker reporter; actives raise or lower the signal
How it was run: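 Readout: fluorescent reporter mRNA fragments resolved by capillary electrophoresis after RT-PCR. Transiently transfected human HepG2 cells carried MRTU constructs reporting endogenous TF activity; 24 h chemical exposure; gain or loss of signal fitted relative to DMSO.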

[12] = ATG_EGR_CIS: Attagene CIS-FACTORIAL HepG2 Assay for human Early Growth Response 1 (EGR1) (AID 2282938); settings: HepG2 Attagene CIS-FACTORIAL EGR reporter mRNA; actives raise or lower the signal
How it was run: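 Read-out: fluorescent reporter-mRNA fragments resolved by capillary electrophoresis after RT-PCR, 24 h post-dose in transiently transfected HepG2. Endogenous transcription-factor activity reported via cis-element-regulated reporter units; gain or loss fitted relative to DMSO.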

[13] = ATG_M_19_CIS: Attagene CIS-FACTORIAL HepG2 Assay for M19 Transcription Factor (Internal Marker) (AID 2282939); settings: HepG2 Attagene CIS-FACTORIAL M19 internal marker reporter; actives raise or lower the signal
How it was run: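 HepG2 cells transiently transfected with cis-regulated multiple reporter transcription units were dosed for 24 h; reporter mRNA was quantified by RT-PCR, 6-FAM primer-extension labelling, HpaI digestion and capillary electrophoresis, with bidirectional fitting against DMSO baseline.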

[14] = ATG_Ets_CIS: Attagene CIS-FACTORIAL HepG2 Assay for human Erythroblast Transformation Specific (ETS) (AID 2282941); settings: HepG2 ETS cis-reporter transcription, actives raise or lower the signal
How it was run: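 RT-PCR/capillary electrophoresis fluorescence read-out of reporter mRNA; HepG2 transient multi-reporter transfection; 24 h compound exposure; gain or loss of signal fitted bidirectionally relative to DMSO.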

[15] = molecular target: Hepatocyte nuclear factor 3-beta (Homo sapiens) (UniProt Q9Y261); assay: ATG_FoxA2_CIS: Attagene CIS-FACTORIAL HepG2 Assay for human Forkhead box A2 (FOXA2) (AID 2282942); settings: HepG2 cis-reporter transcription factor activity, 24 h; actives raise or lower the signal
Chain of Hepatocyte nuclear factor 3-beta (Homo sapiens) (Q9Y261 whole entry, looked up): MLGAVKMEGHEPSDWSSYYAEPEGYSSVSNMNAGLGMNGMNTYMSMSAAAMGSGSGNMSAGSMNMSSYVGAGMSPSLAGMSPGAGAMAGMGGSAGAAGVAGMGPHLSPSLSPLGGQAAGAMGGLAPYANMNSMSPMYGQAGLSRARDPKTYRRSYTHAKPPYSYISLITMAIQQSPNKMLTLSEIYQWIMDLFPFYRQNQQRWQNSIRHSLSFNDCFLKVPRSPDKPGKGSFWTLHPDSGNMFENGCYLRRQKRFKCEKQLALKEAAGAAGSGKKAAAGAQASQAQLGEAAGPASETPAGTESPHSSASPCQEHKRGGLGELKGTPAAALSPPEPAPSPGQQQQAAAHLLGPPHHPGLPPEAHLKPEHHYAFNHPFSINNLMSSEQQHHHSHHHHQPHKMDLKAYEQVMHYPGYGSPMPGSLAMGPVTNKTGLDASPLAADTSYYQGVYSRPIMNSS
How it was run: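 Readout: fluorescent reporter transcripts resolved by capillary electrophoresis after RT-PCR. Transiently transfected HepG2, 24 h compound exposure, endogenous TF activity at cis promoter elements. Gain or loss of signal fitted relative to DMSO.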

[16] = ATG_FoxO_CIS: Attagene CIS-FACTORIAL HepG2 Assay for human Forkhead box O (FoxO) (AID 2282943); settings: HepG2 Attagene cis-reporter, FoxO element, mRNA; actives raise or lower the signal
How it was run: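 HepG2 cells transiently transfected with cis-element-driven reporter units report endogenous FoxO activity. After 24 h chemical exposure, reporter mRNA quantified by RT-PCR, fluorescent labeling, HpaI digestion and capillary electrophoresis; bidirectional fit versus DMSO.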

[17] = ATG_GLI_CIS: Attagene CIS-FACTORIAL HepG2 Assay for human Zinc Finger Protein GLI1 (AID 2282945); settings: HepG2, Attagene cis-factorial reporter mRNA, GLI element; actives raise or lower the signal
How it was run: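 Transiently transfected HepG2 cells report endogenous transcription factor activity via cis-element-driven reporter units. After 24 h compound exposure, reporter mRNA was measured by RT-PCR with capillary electrophoresis; bidirectional fitting against DMSO baseline.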

[18] = ATG_GATA_CIS: Attagene CIS-FACTORIAL HepG2 Assay for human GATA Binding Protein (AID 2282944); settings: HepG2 GATA cis-element reporter, Attagene multiplex mRNA; actives raise or lower the signal
How it was run: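 HepG2 cells transiently transfected with multiplexed cis-element reporter units reflecting endogenous transcription factor activity; reporter mRNA measured after 24 h dosing by RT-PCR, 6-FAM labeling, HpaI digestion and capillary electrophoresis. Bidirectional fitting versus DMSO baseline.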

[19] = ATG_ERE_CIS: Attagene CIS-FACTORIAL HepG2 Assay for Estrogen Response Element (ERE) (AID 2282940); settings: HepG2 ERE cis-reporter, Attagene RNA transcript; actives raise or lower the signal
How it was run: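 HepG2 cells transiently transfected with cis-promoter-driven multiplexed reporter transcription units report endogenous TF activity. After 24 h compound exposure, reporter mRNA is quantified by RT-PCR with capillary electrophoresis fluorescence; bidirectional fitting versus DMSO baseline.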

Measured: AC50

CCCCCCC#CC(=O)OC
not listed: [18] | [19]
inactive: all other assays above

CC(CC(C)(C)C)CC(C)(C)CC(C)(C)C (configuration not stated)
not listed: [19]
inactive: all other assays above

COC(C(=O)O)c1ccccc1 (configuration not stated)
not listed: [19]
inactive: all other assays above

N#Cc1ccccc1
not listed: [19]
inactive: all other assays above

C=CC(C)(O)CCC=C(C)CCC=C(C)C (configuration not stated)
active: [1] 126 µM | [2] 137 µM | [3] 183 µM | [5] 51 µM | [6] 154 µM | [7] 161 µM | [10] 131 µM | [11] 166 µM | [12] 100 µM | [13] 176 µM | [14] 164 µM | [17] 178 µM
inactive: [4] | [8] | [9] | [15] | [18]

CC(C)C1CCC(O)CC1 (configuration not stated)
not listed: [15] | [16] | [18] | [19]
inactive: all other assays above

CC(O)C(C)O (configuration not stated)
not listed: [14] | [19]
inactive: all other assays above

Cc1ccc2n[nH]nc2c1
active: [5] 16.3 µM
not listed: [14] | [18]
inactive: all other assays above
